A selection: hits, their analogues and other compounds. The true share with any hit is near 1.4%.
RXFP1 antag: RXFP1 (human) relaxin receptor antagonism. Q9HBX9. HEK293-RXFP1, relaxin-stimulated cAMP HTRF, 30 min; stronger effect = lower value. activity change, negative = inhibition, % at 57.5 µM. 0.59% of 350,000 active. AID 1259400;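 active means activity change of -60% or lower, but not beyond a set lower limit; inconclusive means change between -60% and -40%, or beyond the set limit; inactive means change above -40%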; further: on the % scale 0 is the no-effect control and ±100 the full control effect
Target sequence (Q9HBX9 whole entry, looked up): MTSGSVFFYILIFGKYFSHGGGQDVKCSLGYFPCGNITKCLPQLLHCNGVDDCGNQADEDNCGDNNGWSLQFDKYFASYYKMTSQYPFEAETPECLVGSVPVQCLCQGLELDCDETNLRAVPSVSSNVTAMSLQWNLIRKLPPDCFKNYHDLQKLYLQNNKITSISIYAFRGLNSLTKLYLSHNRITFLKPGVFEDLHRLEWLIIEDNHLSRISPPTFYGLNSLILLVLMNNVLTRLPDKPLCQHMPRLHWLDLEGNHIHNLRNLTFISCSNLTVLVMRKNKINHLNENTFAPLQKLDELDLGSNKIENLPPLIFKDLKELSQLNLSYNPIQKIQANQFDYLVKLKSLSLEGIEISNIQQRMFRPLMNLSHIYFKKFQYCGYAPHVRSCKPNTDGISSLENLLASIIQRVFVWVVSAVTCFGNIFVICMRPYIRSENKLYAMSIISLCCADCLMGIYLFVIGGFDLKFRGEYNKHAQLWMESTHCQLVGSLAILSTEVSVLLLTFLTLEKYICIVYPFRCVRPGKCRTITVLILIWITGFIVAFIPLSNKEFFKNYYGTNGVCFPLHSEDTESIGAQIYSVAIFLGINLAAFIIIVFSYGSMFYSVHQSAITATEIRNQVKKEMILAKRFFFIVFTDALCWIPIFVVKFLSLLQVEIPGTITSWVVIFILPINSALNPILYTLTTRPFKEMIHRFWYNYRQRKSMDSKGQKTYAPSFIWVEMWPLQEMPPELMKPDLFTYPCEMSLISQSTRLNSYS
GRP78 ERSR act: induces the endoplasmic reticulum stress response in human glioma cells; U87-MG GRP78 promoter luciferase reporter, 16 h; Potency, µM, inactives show top-dose activation, most hits filed as activators; 0.02% of 420,000 active; AID 602332; further: potency means the concentration at half of the fitted maximal effect; series mostly up to about 76 µM; % of control where 0% means no effect; nearly all actives have a fitted effect of over 35% in size
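ERSR induction read as luciferase luminescence (Bright-Glo, 10 min at room temperature) in stably transfected human U87-MG glioma cells exposed to compounds for 16 h, using GRP78 as sensor.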
KCNH2 3.1 block: KCNH2 3.1 (human) potassium channel inhibition; U2OS KCNH2 3.1, thallium flux FluxOr; stronger effect = lower value; activity change, % (tested at about 1.8 µM); 0.95% of 340,000 active; AID 720553;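 active means maximum activity change below -70%; inconclusive means maximum activity change from -70% to -50%; inactive means maximum activity change above -50%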;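 further: thallium influx rate constant from kinetic fluorescence after stimulation buffer; on the % scale 0 is the no-effect control and ±100 the full control effect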
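Measured as rate of thallium-driven FluxOr signal in transduced U2OS cells carrying the 3.1 channel, read kinetically for 2 min upon stimulation; values are rate constants scaled to DMSO control wells.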
hERG WT inh: blocks the wildtype human KCNH2 potassium channel; Q12809; activity change, % at 1.84 µM; AID 720551; U2OS, BacMam KCNH2, thallium flux FluxOr; stronger effect = lower value; 0.37% of 340,000 active;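 active means maximum activity change below -70%; inconclusive means maximum activity change between -70% and -50%; inactive means maximum activity change above -50%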; further: on the % scale 0 is the no-effect control and ±100 the full control effect
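U2OS cells transduced with wild-type KCNH2 virus are loaded with FluxOr dye for 45 min, and thallium flux is measured in kinetic reads before and after stimulation buffer. Rate constants are normalized to DMSO controls.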
RXFP1 ag: RXFP1 (human) receptor agonism | Potency, µM (titrated, usually from 57.5 µM), for the others: at the highest dose activation, most hits filed as activators | Q9HBX9 | HEK293T-RXFP1 cAMP TR-FRET, 30 min; response scale: percent of porcine relaxin response, buffer zero | 0.3% of 370,000 active; further: potency means the concentration at half of the fitted maximal effect; on the % scale 0 is the no-effect control and ±100 the full control effect; nearly all actives have a fitted effect of over 60% in size
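cAMP rise read by TR-FRET after 30 min, 37C compound exposure (up to 58 uM) in RXFP1-transfected HEK293 cells with Ro 20174 present. EC50 from Hill-equation fits, with 29 nM porcine relaxin as 100% and buffer as basal.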
PTHR1 ag: agonists of human PTHR1 parathyroid hormone receptor. HEK293 GP2 PTHR1 cells, GloSensor cAMP luminescence, 1 h. Potency, µM (highest dose often 115 µM), for inactives: top-dose activation, actives largely listed as activators. 0.075% of 410,000 active. AID 743266; further: potency means the concentration at half of the fitted maximal effect; nearly all actives have a fitted effect of over 55% in size
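HEK-293-derived GP2 cells expressing PTHR1 and a GloSensor cAMP reporter, 3,000/well, plated overnight, given luciferin plus IBMX (each 0.5 mM as added) for 1 h at 37 °C, then compound for 1 h at 37 °C. Luminescence was read after 15 min at room temperature.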
An asterisk follows results filed as active; i = inactive; ? = inconclusive; nt = not tested or not shown; [ ] = remark or other dose. Unless noted, the call rests on the fitted dose curve; in most records, active means well fitted curve in the direction sought with a large enough effect; inconclusive means small, poorly fitted or top-dose-only effect, or another doubt; inactive means no such curve, though single readings can be large; an effect the other way counts as inactive or inconclusive.

SMILES | RXFP1 antag | GRP78 ERSR act | KCNH2 3.1 block | hERG WT inh | RXFP1 ag | PTHR1 ag
O=C(NCC1=C(c2ccc3ccccc3c2)C[C@@H]2CC[C@H]1N2Cc1ccco1)c1cccnc1 | 6 | -3% | -21 | 1 | nt | -3%
Clc1ccc([C@@H](OCCN2CCCCC2)c2ccccc2)cc1 | nt | -6% | nt | nt | nt | nt
CC(=O)c1ccc2c(c1)C1C(Cl)C(Sc3ccccc3[N+](=O)[O-])CC1C(c1ccccc1)N2 (stereo not given) | -81* | -10% | -30 | -3 | -8% | -5%[57.5 µM]
COC(=O)C1=C(c2ccc(F)cc2OCc2ccccc2)C[C@@H]2CC[C@H]1N2C(=O)NCc1ccc(F)cc1 | nt | -2% | -36 | -12 | -2% | i
COc1ccc(Nc2ncc(C(=O)N3CCC4(CC3)OCCO4)c3ccccc23)cc1 | -2 | 1% | 6 | 3 | 1% | i
CCOc1ccc(CN2CCCC(C(=O)c3ccccc3OC)C2)cc1 (stereo not given) | -1 | -3% | -84* | -30 | 0% | i
C[C@]12C/C(=C/O)C(=O)C[C@@H]1CC[C@@H]1[C@@H]2CC[C@@]2(C)[C@H]1CC[C@]2(C)O | -99* | -5% | nt | nt | nt | nt
CS(=O)(=O)c1ccc(C2=C(CNC(=O)c3ccc([N+](=O)[O-])cc3)[C@H]3CC[C@@H](C2)N3Cc2ccccc2)cc1 | 5 | -7% | -101* | -86* | nt | -21%
COc1ccc(OC)c(NP(=O)(Oc2ccc(Cl)cc2)Oc2ccc(Cl)cc2)c1 | -5 | -3% | 7 | -11 | 7% | i
CN[C@@H](C)[C@@H](O)c1ccccc1 | nt | -3% | -19 | -10 | 2% | -25%
Oc1ccc2c3c1O[C@H]1c4[nH]c5ccccc5c4C[C@@]4(O)[C@@H](C2)N(CC2CC2)CC[C@]314 | nt | -2% | -70* | 34 | 0% | -26%
O=C(Nc1cccc(C(F)(F)F)c1)OC1CN2CCC1CC2 (stereo not given) | 0 | -3% | -5 | 41 | 2% | i
COC(=O)C1=C(c2ccc(C(C)=O)cc2)C[C@@H]2CC[C@H]1N2C(=O)N1CCCC1 | nt | -3% | -90* | 2 | 0% | -23%
CNc1cc(Cl)c2nonc2c1[N+](=O)[O-] | -81* | -15% | 12 | -10 | 10% | -21%
COC1C(O)C(C)OC(OC2CCC3(C)C(CCC4C3C(O)CC3(C)C(C5=CC(=O)OC5)CCC43O)C2)C1O (stereo not given) | -11 | -3% | -1 | 3 | nt | -51%
CN(C)CC(C(=O)Cc1ccccc1)c1ccccc1 (stereo not given) | -118* | -15% | -6 | 2 | nt | -26%
O=C1CC(c2c(F)cccc2Cl)c2c(c3ccccc3oc2=O)O1 (stereo not given) | 6 | nt | nt | nt | 10% | i
C=CCN1C[C@H](C)N([C@H](c2ccc(C(=O)N(CC)CC)cc2)c2cccc(OC)c2)C[C@H]1C | 1 | -2% | nt | nt | nt | nt
CCC(C)N1C(=O)NC(=O)C2(Cc3cc(C)ccc3N(C)C2)C1=O (stereo not given) | -13 | -4% | -9 | -5 | -1% | -12%
CSc1ccc(C(=O)C2CCCN(Cc3cc4ccccc4[nH]3)C2)cc1 (stereo not given) | -33 | 0% | -104* | -18 | 1% | -57%
CNc1ccc2nc3ccccc3[n+](C)c2c1 | -92* | -2% | 1 | 6 | 9% | -15%
COC(=O)C(O)(c1ccc(NC(=O)c2cccs2)c(C)c1)C(F)(F)F (stereo not given) | 0 | -5% | 0 | -18 | 2% | i
CC(C)CN(CC(C)C)c1ccc(C=C2C(=O)NC(=S)NC2=O)cc1[N+](=O)[O-] | -63* | ? | 1 | -1 | 0% | -24%
O=c1oc2ccccc2c(O)c1C(CC(O)c1ccc(-c2ccc(Br)cc2)cc1)c1ccccc1 (stereo not given) | -64* | nt | nt | nt | nt | nt
c1cc2c(cc1CN1CCNCC1)OCO2 | -2 | 5% | -4 | 30 | 7% | -6%
C=CCn1c(O)c(C(C)=NC2CC2)c(=O)[nH]c1=O | 10 | -3% | -12 | -9 | 0% | i
COC(=O)C1=C(c2ccc(C(C)=O)cc2)C[C@@H]2CC[C@H]1N2C(=O)N1CCCCC1 | nt | -3% | -5 | 13 | 3% | -2%

Bioassay records deposited in PubChem by National Center for Advancing Translational Sciences (NCATS).
